Fh CTSL1 inh – cathepsin L1 inhibition, PFM18AAP counter-screen. recombinant F. hepatica cathepsin L1, Z-Leu-Arg-MCA fluorescence. inhibition, % at 5.96 µM. 300,000 compounds, 0.49% hits. AID 1906;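 active = inhibition above the mean of all tested compounds plus 3 SD, set per screening campaign, cut at about 17% in these data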;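 note: 0% = plate median of test compound wells and 100% = 1 µM Z-Phe-Ala-diazomethylketone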
PHOSPHO1 inh – PHOSPHO1 (human) inhibition | Q8TCT1 | recombinant PHOSPHO1, absorbance phosphatase assay | inhibition, % at 13.3 µM | 290,000 compounds, 1.1% hits | AID 1565; in the data active = inhibition above about 60%
Target sequence (Q8TCT1 whole entry, looked up): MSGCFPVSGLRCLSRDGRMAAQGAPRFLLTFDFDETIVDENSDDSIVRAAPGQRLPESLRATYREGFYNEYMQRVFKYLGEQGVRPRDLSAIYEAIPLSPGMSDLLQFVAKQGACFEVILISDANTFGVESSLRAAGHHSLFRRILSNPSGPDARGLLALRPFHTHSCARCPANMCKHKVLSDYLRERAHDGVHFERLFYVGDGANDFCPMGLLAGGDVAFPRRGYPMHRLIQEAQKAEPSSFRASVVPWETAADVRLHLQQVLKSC
Rpn11 inh – Rpn11 (human) deubiquitinase inhibition | 360,000 compounds, 0.59% hits | AID 588493 | inhibition, % at 20 µM | human 26S proteasome, Ub4-pepOG fluorescence polarization; 20S core pre-blocked with epoxomicin | O00487;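 active = inhibition at 20 µM, scaled to each plate's controls, above about 33%, limit read from the data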
Target sequence (O00487 whole entry, looked up): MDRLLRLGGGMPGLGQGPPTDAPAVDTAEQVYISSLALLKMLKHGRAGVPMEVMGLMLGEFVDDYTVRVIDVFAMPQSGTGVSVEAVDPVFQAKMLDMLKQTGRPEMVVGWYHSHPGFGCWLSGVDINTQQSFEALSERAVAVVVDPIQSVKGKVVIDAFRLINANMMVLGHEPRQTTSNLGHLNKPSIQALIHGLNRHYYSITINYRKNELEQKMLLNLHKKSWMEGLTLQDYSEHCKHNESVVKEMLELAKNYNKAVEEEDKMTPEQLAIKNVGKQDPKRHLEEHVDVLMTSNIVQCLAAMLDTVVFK
NRP1-CendR mod – modulators of CendR peptide binding to human neuropilin-1; 360,000 compounds, 0.85% hits; inhibition, % at 25 µM; AID 602438; FAM-RPARPAR peptide binding to NRP-1, fluorescence polarization;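 active = inhibition or corrected inhibition above about 18%, plus a signal ratio from 0.5 to 1.5, limit read from the data, passing the limit was not always enough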
TPT1 inh – C. albicans TPT1 enzyme inhibition; recombinant caTPT1, FP RNA substrate dephosphorylation; inhibition, % at 5 µM; 300,000 compounds, 0.81% hits; AID 1962;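 active = inhibition above the mean of all tested compounds plus 3 SD, set per screening campaign, cut at about 24% in these data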;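 note: plate controls were DMSO alone for no effect and ferristatin control at 100 nM for full effect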
HNF4A DNA FP – change in binding of human HNF4 alpha to DNA; P41235; HNF4a-FITC DNA binding, fluorescence polarization, 1 h; activity change, % at 10 µM; 360,000 compounds, 0.3% hits; in the data active = activity change above about 30%, passing the limit was not always enough
Starred values were filed as active, the others as inactive. Hits are enriched below; roughly 3.3% of the tested compounds scored in any of these assays.

Results for CCCC(=O)Nc1nc2ccc(OCC)cc2s1 ?
Fh CTSL1 inh: 2; PHOSPHO1 inh: -3; Rpn11 inh: -1; NRP1-CendR mod: 4; TPT1 inh: 1; HNF4A DNA FP: -2

What do the screens show for `O=C(O)c1ccc(S(=O)(=O)NCC2CCCCC2)cc1`?
PHOSPHO1 inh: 28; Rpn11 inh: -8; NRP1-CendR mod: -2; HNF4A DNA FP: 72*

Results for COc1ccc(-c2noc(CCC(=O)NC3CCCCCC3)n2)cc1OC ?
Rpn11 inh: -4; NRP1-CendR mod: 1; HNF4A DNA FP: 3

What do the screens show for `O=C(NCc1ccccn1)C1CCN(S(=O)(=O)c2cnc[nH]2)CC1`?
Fh CTSL1 inh: 1; PHOSPHO1 inh: -14; Rpn11 inh: -28; NRP1-CendR mod: 3; TPT1 inh: -9; HNF4A DNA FP: -3

How did C=C1CN(Cc2ccccc2)S(=O)(=O)c2ccccc21 do in these assays?
Fh CTSL1 inh: 4; PHOSPHO1 inh: 40; Rpn11 inh: 5; NRP1-CendR mod: 24*; TPT1 inh: -3; HNF4A DNA FP: 1

What do the screens show for `CCCCc1c(O)nc(SCC(=O)NC(C)(C)C)n(-c2ccccc2C)c1=O`?
Fh CTSL1 inh: 2; PHOSPHO1 inh: 50; Rpn11 inh: 1; NRP1-CendR mod: 3; TPT1 inh: -6; HNF4A DNA FP: 1

What do the screens show for `CCc1ccc(CN(C)C(=O)CCc2nnc(Cc3cccc(C)c3)o2)nc1`?
Fh CTSL1 inh: -1; PHOSPHO1 inh: 29; Rpn11 inh: 4; NRP1-CendR mod: -2; TPT1 inh: -1; HNF4A DNA FP: 4

What do the screens show for `CC(=O)C1=C(C)OC2(O)c3ccccc3C(=O)C12O` (centres undefined)?
Fh CTSL1 inh: 51*; PHOSPHO1 inh: -11; Rpn11 inh: 7; NRP1-CendR mod: 6; TPT1 inh: -1; HNF4A DNA FP: 4

Results for CCOC(=O)N1CCN(C(=O)c2ccc(CNS(=O)(=O)c3ccc(NC(C)=O)cc3)cc2)CC1 ?
Fh CTSL1 inh: 1; PHOSPHO1 inh: 24; Rpn11 inh: -7; NRP1-CendR mod: 23*; TPT1 inh: 0; HNF4A DNA FP: 4

How did CC(C)C(=O)N(c1ccc2oc(=O)sc2c1)S(=O)(=O)c1cccs1 do in these assays?
Fh CTSL1 inh: 3; PHOSPHO1 inh: 87*; Rpn11 inh: 1; NRP1-CendR mod: 8; TPT1 inh: 2; HNF4A DNA FP: 1

How did CN(CCC#N)c1ccc(C=C(C#N)c2ccc(Br)cc2)cc1 do in these assays?
Rpn11 inh: 32; NRP1-CendR mod: -31; HNF4A DNA FP: 8

Results for CCC/C=C(\CCC)C(NC(=O)c1ccc(C(=O)OC)cc1)c1ccc(C(=O)OC)cc1 (centres undefined) ?
Fh CTSL1 inh: 2; TPT1 inh: -2

Results for COc1ccc(C=CC(O)CCN2CCC3CCC(C3)C2)cc1 (centres undefined) ?
Rpn11 inh: -3; NRP1-CendR mod: 24*; HNF4A DNA FP: 8

What do the screens show for `Cc1cc(NC(=O)c2ccc(S(=O)(=O)Nc3ccccc3)cc2)no1`?
Fh CTSL1 inh: 1; PHOSPHO1 inh: 38; Rpn11 inh: -5; NRP1-CendR mod: 27*; TPT1 inh: 1; HNF4A DNA FP: 3

Results for CCn1nccc1NC(=O)c1ccc2sc([C@@H]3O[C@H](CO)[C@H](O)[C@H](O)[C@H]3O)nc2c1 ?
Rpn11 inh: 7; NRP1-CendR mod: -6; HNF4A DNA FP: -2

How did COc1ccc(-c2nnc(SCC(=O)Nc3cc(C)on3)n2N)cc1OC do in these assays?
Fh CTSL1 inh: -6; PHOSPHO1 inh: 75*; Rpn11 inh: -4; NRP1-CendR mod: -7; TPT1 inh: 0; HNF4A DNA FP: -2

Results for Cc1ccc(CNC(=O)C2CSC3(C)CCC(=O)N23)cc1 (centres undefined) ?
Rpn11 inh: 7; NRP1-CendR mod: -6; HNF4A DNA FP: -5

What do the screens show for `Cn1cc([C@]2(O)C(=O)Nc3cccc(Cl)c32)c2ccccc21`?
NRP1-CendR mod: 21; HNF4A DNA FP: -2

Results for NS(=O)(=O)c1cccc(C(=O)NC2CCSc3ccccc32)c1 (centres undefined) ?
Fh CTSL1 inh: -1; PHOSPHO1 inh: 14; Rpn11 inh: -4; NRP1-CendR mod: 0; TPT1 inh: -2; HNF4A DNA FP: 2

What do the screens show for `O=C(CSc1n[nH]c(-c2ccncc2)n1)c1ccccc1`?
Fh CTSL1 inh: -1; PHOSPHO1 inh: 33; Rpn11 inh: 6; NRP1-CendR mod: -2; TPT1 inh: 0; HNF4A DNA FP: -1

Results for Cc1ccc(Cn2c(SCC(=O)N/N=C/c3ccc(C)o3)nc3ccccc32)cc1 ?
Fh CTSL1 inh: 9; PHOSPHO1 inh: 91*; Rpn11 inh: 6; NRP1-CendR mod: -5; TPT1 inh: 0; HNF4A DNA FP: 1

How did COc1cc(/C=C(/C#N)c2nc3ccccc3[nH]2)ccc1OC(=O)c1ccco1 do in these assays?
Fh CTSL1 inh: 2; PHOSPHO1 inh: -22; Rpn11 inh: 26; NRP1-CendR mod: -24; TPT1 inh: 4; HNF4A DNA FP: 33

How did O=C(c1ccco1)N1CCN(C(=O)c2ccccc2OC(=O)C23CC4CC(CC(C4)C2)C3)CC1 do in these assays?
PHOSPHO1 inh: 15; Rpn11 inh: -3; NRP1-CendR mod: 20*; HNF4A DNA FP: -4

How did Cc1ccc(C23CC4CC(CC(NC(=O)NN)(C4)C2)C3)cc1 do in these assays?
Fh CTSL1 inh: 28*; PHOSPHO1 inh: 22; Rpn11 inh: -3; NRP1-CendR mod: 0; TPT1 inh: -3; HNF4A DNA FP: 6

Results for C[n+]1cccc2cccc([O-])c21 ?
PHOSPHO1 inh: 43; Rpn11 inh: -56; NRP1-CendR mod: 28*; HNF4A DNA FP: -17

What do the screens show for `Cc1ccc(NC(=O)COC(=O)c2ccc([N+](=O)[O-])s2)c(C)c1`?
Fh CTSL1 inh: 28*; PHOSPHO1 inh: -6; Rpn11 inh: 0; NRP1-CendR mod: 6; TPT1 inh: -4; HNF4A DNA FP: 0

How did CC(C)(C)C(=O)c1c(N)[nH]c(C(=O)c2ccccc2)c1-c1ccc(Br)cc1 do in these assays?
NRP1-CendR mod: -1; HNF4A DNA FP: 5

Results for O=c1cc(-c2ccccc2)[nH]c2ccc(F)cc12 ?
Fh CTSL1 inh: -3; PHOSPHO1 inh: -14; Rpn11 inh: -7; NRP1-CendR mod: 23*; TPT1 inh: 2; HNF4A DNA FP: -1

Screening data: PubChem BioAssay, several laboratories
